Hits are enriched below; roughly 4.1% of the tested compounds scored in any of these assays.
hgDAF12 agonist – activates the H. glycines DAF-12 receptor ligand-binding domain; HEK293 GAL4-hgDAF12 UAS-luciferase reporter, agonist luminescence; normalized to butyrate control; activation, % at 6.8 µM; hit rate 1.8% among 370,000;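 active means activation above a cutoff set at the mean of all screened compounds plus 3 SD, cut at about 10% in these data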;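 further: 0% = DMSO wells and 100% = sodium butyrate wells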
DAX1 inh-1 – inhibits human nuclear receptor DAX1; P51843; HEK293 Gal4-DAX1 luciferase reporter, luminescence; inhibition, % at 6.75 µM; hit rate 0.99% among 340,000;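 active means inhibition above the mean over all tested compounds plus 3 SD, cut at about 4.2% in these data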;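 further: 0% = DAX1-transfected cells with DMSO and 100% = empty-vector control cells with DMSO; inhibition shows as a rise in luminescence from relieved DAX1 repression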
Target sequence (P51843 207-470 limits assumed): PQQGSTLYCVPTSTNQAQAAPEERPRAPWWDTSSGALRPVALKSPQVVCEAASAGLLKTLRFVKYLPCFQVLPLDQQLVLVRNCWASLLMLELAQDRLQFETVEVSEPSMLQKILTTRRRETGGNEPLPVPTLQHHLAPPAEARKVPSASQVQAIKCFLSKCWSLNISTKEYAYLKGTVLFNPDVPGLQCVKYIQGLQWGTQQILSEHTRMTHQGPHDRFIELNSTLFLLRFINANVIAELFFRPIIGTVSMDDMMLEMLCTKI
hcDAF-12 act – activators of H. contortus DAF-12 nuclear receptor; HEK293 hcDAF-12 lit1-tk-luc reporter, luminescence; 0% DMSO, 100% Δ7-dafachronic acid; AID 652067; hit rate 1.4% among 370,000; activation, % at 6.8 µM;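 active means activation above the mean of all tested compounds plus 3 SD, cut at about 5.5% in these data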;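 further: 100% = response to 3 µM Δ7-dafachronic acid high control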
DAX1 inh-2 – inhibitors of DAX1 repression of SF-1 activated StAR promoter; HEK293T StAR-luciferase reporter, SF-1/DAX-1 repression relief; inhibition, % at 6.8 µM; hit rate 1.1% among 370,000; AID 652010;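 active means inhibition above the mean over all tested compounds plus 3 SD, cut at about 3.6% in these data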;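 further: 0% = DAX-1 cells with DMSO and 100% = cells lacking DAX-1 with DMSO; higher inhibition means more luminescence from relief of DAX-1 repression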
ssDAF-12 act – S. stercoralis DAF-12 activation, primary screen. HEK293 ssDAF-12/GRIP1 lit1-tk-luc reporter, luminescence; % of 3 µM dafachronic acid response. activation, % at 6.8 µM. hit rate 1% among 370,000;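 active means activation above the mean over all tested compounds plus 3 SD, cut at about 0.9% in these data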;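 further: 0% = DMSO-only wells and 100% = 3 µM delta7-dafachronic acid wells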
DAX1 inh confirm – confirmation of human DAX1 (NR0B1) inhibitors; HEK293T StAR-promoter luciferase reporter, SF-1/DAX-1 repression; hit rate 87% among 2,400; AID 652134; inhibition, % at 6.8 µM; shares compounds with DAX1 inh-2;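 active means inhibition above the average of every tested compound plus 3 SD, cut at about 3.8% in these data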;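 further: 0% = DAX-1 cells with DMSO and 100% = no DAX-1 control cells with DMSO; active compounds raise luminescence by relieving repression of the StAR reporter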
Target sequence (P51843 whole entry, looked up): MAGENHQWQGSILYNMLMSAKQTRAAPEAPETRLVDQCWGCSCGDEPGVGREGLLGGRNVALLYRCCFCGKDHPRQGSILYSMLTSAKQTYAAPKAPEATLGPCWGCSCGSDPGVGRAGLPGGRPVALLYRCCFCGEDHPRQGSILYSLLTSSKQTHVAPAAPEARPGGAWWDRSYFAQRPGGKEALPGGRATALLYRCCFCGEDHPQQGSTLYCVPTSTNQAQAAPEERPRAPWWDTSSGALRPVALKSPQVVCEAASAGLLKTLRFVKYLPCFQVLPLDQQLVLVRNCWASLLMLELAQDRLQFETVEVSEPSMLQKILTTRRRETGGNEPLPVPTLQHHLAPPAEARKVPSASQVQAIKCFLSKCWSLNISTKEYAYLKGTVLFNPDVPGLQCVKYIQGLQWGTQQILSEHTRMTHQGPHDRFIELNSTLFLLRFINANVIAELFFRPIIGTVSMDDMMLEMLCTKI
SF1 AF2mut Luc – counter-screen for DAX1 inhibitors: nonselective inhibitors with SF-1 AF2 mutant; shares compounds with DAX1 inh-2; HEK293 StAR-luciferase, luminescence; inhibition, % at 6.8 µM; hit rate 78% among 2,400; AID 652136;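 active means inhibition above the mean of all tested compounds plus 3 SD, cut at about 3% in these data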;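 further: 0% = DAX-1 transfected cells with DMSO and 100% = cells without DAX-1 with DMSO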
Active calls of the source: *; . = no result shown.

SMILES | hgDAF12 agonist | DAX1 inh-1 | hcDAF-12 act | DAX1 inh-2 | ssDAF-12 act | DAX1 inh confirm | SF1 AF2mut Luc
CCCCCCCCN1C(=O)[C@@H](CC(=O)N2CCN(C(=O)c3ccco3)CC2)C[C@@]2(C(=O)OC)C1=C[C@H](C1CCCC1)O[C@@H]2C | 0.7 | . | 0.4 | 0.1 | -1.0 | . | .
Cc1ccccc1OCC(=O)Nc1cccc(C(=O)O)c1 | 11.4* | -8.9 | 2.9 | 5.0* | -0.6 | 7.9* | 4.3*
Cc1ccccc1/C(N)=N/OC(=O)c1ccc(F)cc1 | 4.9 | 0.2 | 3.2 | 0.9 | -1.1 | . | .
CCCN1C(=O)C(O)(c2c(C)[nH]c3ccccc23)c2ccccc21 (stereo unspecified) | 1.0 | 2.5 | 3.8 | -0.4 | -0.3 | . | .
COc1ccc2oc(C(=O)NCCc3ccccc3)c(C)c2c1 | 2.5 | -2.1 | 2.8 | 5.2* | -0.7 | 7.1* | -0.4
CC(=O)c1ccc(NC(=O)c2cnn3ccccc23)cc1 | 4.8 | -2.8 | 4.3 | 5.8* | -0.6 | 5.3* | 2.0
CN1C(=O)c2cc(NC(=O)Nc3ccccc3)ccc2OC[C@H]2O[C@@H](CC(=O)Nc3cc(F)ccc3F)CC[C@@H]21 | 3.0 | . | -5.5 | 0.1 | -0.6 | . | .
O=S1(=O)C=CCN1Cc1cn(Cc2ccc(F)cc2)nn1 | 2.8 | . | -1.9 | 0.8 | -1.0 | . | .
O=C(C[n+]1ccc(C(=O)c2ccccc2)cc1)Nc1ccc(C(F)(F)F)cc1 | 2.8 | 0.2 | 0.5 | -0.9 | 0.0 | . | .
C/C(=N/NC(=O)c1ccncc1)c1ccc(NC(=O)c2ccc(Cl)cc2Cl)cc1 | 6.0 | 1.8 | 2.5 | 5.3* | 0.0 | 3.1 | 0.1
CCCCC(=O)N1CCN(c2nc3ccc(F)cc3s2)CC1 | 4.8 | 0.0 | 2.0 | 5.2* | -1.1 | 3.5 | 3.8*
COC(=O)[C@H](C(C)C)N(Cc1cn(Cc2ccc(C)cc2)nn1)S(=O)(=O)c1ccccc1Br | 2.6 | . | -2.4 | -1.3 | -1.6 | . | .
COC(=O)C1CCC(=O)N1C(c1ccc(OC)cc1)c1cc(OC)c(OC)c(OC)c1 (stereo unspecified) | -4.5 | 1.0 | -0.2 | 6.2* | -1.1 | 19.5* | -6.9
CC(C)[C@H]1/C(=C/C2CC2)N2C(=O)C[C@H](c3cccc(C(F)(F)F)c3)N=C2N1Cc1ccc2c(c1)OCO2 | -0.9 | . | -2.1 | . | -1.1 | . | .
O=C(NCCc1ccccc1)C1=COCCO1 | 8.4 | 1.1 | 4.1 | 7.8* | -0.9 | 8.7* | 6.5*
CC(=O)c1sc(NC(=O)c2ccc3c(c2)OCO3)nc1C | 11.6* | 2.3 | 4.0 | 9.4* | -0.5 | 9.5* | 6.5*
Cn1c(NCc2ccccc2Cl)nc2ccccc21 | 8.8 | 8.2* | 2.3 | 6.5* | -0.7 | 9.7* | 5.9*
Cc1ccc(-c2nc3ccc(Cl)cn3c2CC2CCCCC2)cc1 | 12.6* | . | 7.1* | 4.8* | 0.5 | 8.5* | 5.5*
CCCCOCCCNC(=O)C[C@H]1C[C@@]2(C(=O)OC)C(=C[C@H](C(C)C)O[C@@H]2C2CC2)N(Cc2ccccc2)C1=O | 0.9 | . | -1.9 | 0.1 | -1.3 | . | .
CC(=O)Nc1cccc(-c2cccc3nccn23)c1 | 10.0 | . | 1.5 | 5.4* | -0.6 | 5.6* | 3.7*
COc1ccc(/C=N/NC(=O)c2cccc(NC(C)=O)c2)c(OC)c1 | 4.0 | -0.2 | 0.5 | -0.7 | -1.1 | . | .
O=S1(=O)CC(N2CCN(CC3CC3)CC2)CN1Cc1ccc(F)cc1 (stereo unspecified) | 0.0 | . | 2.2 | 5.9* | -0.7 | 2.6 | -1.4
Fc1ccc(NC(=S)N2CCOCC2)c(F)c1 | -2.4 | -0.7 | -0.5 | -1.1 | -1.4 | . | .
COc1cc(OC)cc(C(C)c2ccc(C)cc2)c1 (stereo unspecified) | 4.1 | . | -0.8 | . | -0.8 | . | .
O=c1cccc(-c2ccc3ccccc3c2)o1 | 6.7 | . | 0.1 | 6.6* | -0.6 | 5.0* | 3.1*
SMILES | hgDAF12 agonist | DAX1 inh-1 | hcDAF-12 act | DAX1 inh-2 | ssDAF-12 act | DAX1 inh confirm | SF1 AF2mut Luc
CCC(=O)Nc1cccc(-c2nnc(-c3cccc(NC(=O)CC)c3)o2)c1 | -2.5 | -1.3 | -0.5 | -1.3 | -2.0 | . | .
Cc1cccc(-c2cccc3c4c([nH]c23)[C@@H]2C[C@H](N(C)C(=O)c3ccccc3C)[C@H]([C@H](C)O)CN2CC4)c1 | -0.2 | . | -1.4 | -0.8 | -2.0 | . | .
N#Cc1ccc2sn(-c3ccccc3)c(=O)c2c1 | 11.5* | 2.5 | 2.6 | 7.9* | 0.0 | 5.1* | 3.5*
O=C(Cc1ccccc1)N1CCC(Oc2cccnc2)CC1 | 1.3 | . | -0.2 | 0.6 | -1.5 | . | .
Cc1cnc(NC(=O)c2ccc3ncsc3c2)s1 | 12.5* | 2.4 | 5.1 | 12.7* | -0.4 | 15.1* | 6.7*
COc1cc(SC)ccc1C(=O)Nc1c(C)cccc1C | 0.0 | 0.5 | -2.1 | -0.6 | -1.7 | . | .
O=C(Nc1ccc(N2CCCC2)cc1)c1ccccc1F | 12.7* | 0.4 | 4.8 | 4.5* | 0.1 | 7.1* | 3.5*
O=C(NCCS(=O)(=O)NCCc1ccccc1)c1ccccc1 | 2.8 | 0.6 | 1.1 | 4.7* | -0.3 | 3.0 | 1.2
Cc1ccc(Cc2cnc(NC(=O)c3ccco3)s2)cc1 | 13.2* | -0.3 | 5.9* | 6.6* | 0.9 | 16.0* | 5.2*
COc1ccc(CCNC(=O)c2cccn2C)cc1 | 8.6 | 4.1 | 4.5 | 6.3* | -0.7 | 7.8* | 6.5*
O=C1c2ccccc2NC(c2ccc(Cl)cc2Cl)N1O (stereo unspecified) | 2.2 | 1.3 | 2.0 | 0.0 | -1.0 | . | .
Cc1cccnc1Nc1nc(-c2ccc(O)cc2)cs1 | 9.2 | 1.8 | -0.3 | 1.8 | -0.6 | . | .
CC(C)(C)CCNc1nc(-c2ccccn2)nnc1-c1ccccc1 | -12.4 | . | -4.6 | . | -2.0 | . | .
Cc1ccc2nc(-c3cccc(Br)c3)c(CC3CCCCC3)n2c1 | 12.8* | . | 4.9 | 6.4* | -0.2 | 5.1* | 5.6*
Cc1ccc(C2CCC3(CCC(=O)N3CCOC(=O)Nc3cccc(C#N)c3)CC2)cc1 (stereo unspecified) | 3.3 | . | 0.4 | 0.1 | -1.3 | . | .
O=C(Nc1ccc(Cl)cc1)Nc1ccccc1C(=O)O | 10.2 | -1.9 | 4.2 | 5.3* | 0.2 | 9.0* | 4.0*
O=S1(=O)CC(N2CC=CC2)CN1Cc1cn(Cc2ccc(F)cc2)nn1 (stereo unspecified) | -2.4 | . | -0.1 | 5.2* | -1.3 | 2.3 | 0.6
Cc1ccc(OCc2csc(N)n2)cc1 | 7.2 | 1.0 | 1.3 | 5.1* | -0.6 | 3.0 | 2.0
N/C(CS(=O)(=O)c1ccccc1)=N\OC(=O)c1ccc(F)cc1 | 6.1 | 1.8 | 0.9 | 5.9* | -0.2 | 3.8* | 3.2*
COc1ccc(C(CNC(=O)Cc2cc(OC)c(OC)c(OC)c2)N2CCCC2)cc1 (stereo unspecified) | 0.4 | -1.8 | 0.8 | 0.0 | -1.4 | . | .

Screens: PubChem BioAssay, The Scripps Research Institute Molecular Screening Center
